Data as given in PMC12136788.
Changes are numbered by the printed parent chain. In all, about 5,800 sequences were measured (“enrichment r”: median about 0.54, highest 2% from about 16 on). This is one part of a sample in which the highest values are shown more often than they occur.

B1: chr13:42886387:42888493:-|three_prime_utr|ENSG00000133106|control|control|control (ssRNA)
RNA: GGGAGUUCUACAGUCCGACGAUCCAUAUUUAAUCUCUACUGCCAGGGAAAUGCUACAUUAUUUUUCUAAUUGGAAGUAUAAUUAGAGUGAUGUUGGUAGGGUAGAAAAAGAGGGAGUCACUUGAUGCUUUCAGGUUAAUCAGACAACAGAGGAUUGAGCAUCA
B2: chr3:46835109:46836203:-|three_prime_utr|ENSG00000160808|control|control|control (ssRNA)
RNA: GGGAGUUCUACAGUCCGACGAUCUGAAGGCACAAGCUGUUCCAGUAUAAUAAAGAAAAUAAUUAAAUUAAGAAAAGUUAUACUAGAAAUAAGAUAUAGGUAUGAUUAUUAUUAAUCAUUAGUUUGUAGUAUUACUUUGUUCUACAACAGAGGAUUGAGCAUCA
B3: chr1:183143318:183143419:+|3pUTR|ENSG00000135862|msi1|total|mutant (ssRNA)
RNA: GGGAGUUCUACAGUCCGACGAUCACAUCCUGUGCCAAAGGUAUUGGUCAUUCCGAAUGUCGGCCGCCAUCCAUCAGUGCUUUCCGUUAUUAUGAGUGCCGGACACUGAGCCAUCCGUGGGUCAGGAUGCAAUUAUUUAUAAAACAACAGAGGAUUGAGCAUCA
B4: chr3:100749155:100750494:-|three_prime_utr|ENSG00000154175|control|control|control (ssRNA)
RNA: GGGAGUUCUACAGUCCGACGAUCUGCCGCAUUCAUUUAAAGCUAUUUUGUUUACUAUGUAUAAAAGUCUACAAUCUAAUUAAUAGCAAUACUAGAUGUUUAUUAUUAGAAAAGAUUGCUGAGAGUAUUUAUCAGGUUUUACAACAACAGAGGAUUGAGCAUCA
B5: chr22:41636480:41636706:+|CDS|ENSG00000196419|unk|FALSE|unique (ssRNA)
RNA: GGGAGUUCUACAGUCCGACGAUCAUGGGCCACGGAUCUGACUACUCACUCAGUGAAGUGCUGUGGGUCUGUGCCAACCUCUUUAGUGAUGUCCAAUUCAAGAUGAGUCAUAAGAGGAUCAUGCUGUUCACCAAUGAAGACAACCAACAGAGGAUUGAGCAUCA
B6: chr1:223774945:223775046:+|3pUTR|ENSG00000162909|msi1|total|mutant (ssRNA)
RNA: GGGAGUUCUACAGUCCGACGAUCAAAUACACUUUGUAUCUGGACCUCAAAAUUAUGGGAACAUUUACUUAAACGGAUGAUCACCGCUGAAAAUAAUGAUACUGUCAAUUUGAGACCGCAGAAGUUUCACACAUCAAAGUAAAACAACAGAGGAUUGAGCAUCA
B7: chr2:108783740:108783841:+|CDS_3pUTR|ENSG00000153201|msi1_unk|FALSE|overlapping (ssRNA)
RNA: GGGAGUUCUACAGUCCGACGAUCCAAUAAUUCUCAAUUUGUUAUAACACUGAAGAAAGCAGAACAUUUGGACUUUAAGCAUGUAGUAUUUGGGUUUGUUAAGGAUGGCAUGGAUACUGUGAAAAAGAUUGAAUCAUUUGGUUCCAACAGAGGAUUGAGCAUCA
B8: chr16:61647241:61654101:-|three_prime_utr|ENSG00000150394|control|control|control (ssRNA)
RNA: GGGAGUUCUACAGUCCGACGAUCAAAGAAACUUGACAGUGGAUUAUAAAUAAAUCACUGGAACUGAGCAUUCUGUAAUAUUCUAGGGUCACUCCCCUUAGAUACAACCAAUGUGGCUAUUUGUUUUAGAGGCAAGUUUAGCACCAACAGAGGAUUGAGCAUCA
B9: chr1:62864655:62864756:+|3pUTR|ENSG00000125703|unk|FALSE|unique (ssRNA)
RNA: GGGAGUUCUACAGUCCGACGAUCUUUGUUAACUGUGAUAUGCAUACACUUAUAUAAGCAGAAUUAUGAGUUAAAGUAAUACUUAGCAAUAUGAUUUUAUAAUGGCUCCUCAUUAUGCUUGCUGUUGAACCUUUUAUGAGGAGUCAACAGAGGAUUGAGCAUCA
B10: chr3:62294137:62294238:+|3pUTR|ENSG00000144724|msi1|FALSE|unique (ssRNA)
RNA: GGGAGUUCUACAGUCCGACGAUCUGAGACCCUUUAGUUAUUCUCCAUUAAUGCUUCUUAGUUUGUAAUACCAUACCUCACAGUAGGUAGAAGAAUGAAAACUUCUGCAGGUGUGUAAUUUUGAAACUAGUCCUCUAAAAAUUCCAACAGAGGAUUGAGCAUCA
B11: chr8:74853834:74853946:+|3pUTR|ENSG00000137558|unk|total|mutant (ssRNA)
RNA: GGGAGUUCUACAGUCCGACGAUCAAGUGCUUUUUUUUUUCUGAAUUAAUCCGGUAUUGGUAAAAUAUAUUUUUAAAUUCCGUCCGCUUUAUAAACACAAUCCGAAUUACAAUUAAUUAACAGAGGUAUAAUUGUCUCACUUUCCAACAGAGGAUUGAGCAUCA
B12: chr12:123662440:123662541:+|3pUTR|ENSG00000111358|unk|FALSE|unique (ssRNA)
RNA: GGGAGUUCUACAGUCCGACGAUCAAUGGAAAUCACAAUUUUAAGUCUAGGAAAUAAAGUAUUAUAUAUACUUUCAAACAAGCUAGCAAGGCUUUUAUUAUUACUUUUUUAUUUGAAAUAUCUUAUAUAUUUGGUUAGUUCUGUCAACAGAGGAUUGAGCAUCA
B13: chr12:89642165:89642281:-|CDS|ENSG00000070961|unk|total|mutant (ssRNA)
RNA: GGGAGUUCUACAGUCCGACGAUCGCCAAAAACCUUUCUUCAAUCCGUAUGGGAAGCAUUACAAGAUGUCACUUUAAUUAUAUCCGAAAUUGCAGCCACCGUAUCAUUGGGCCUUUCUUUUUAUCAGCCUCCAGAAGGGGAUAACAACAGAGGAUUGAGCAUCA
B14: chr8:74853834:74853946:+|3pUTR|ENSG00000137558|unk|FALSE|unique (ssRNA)
RNA: B11 RNA with C50U, C51A, C79U, C80A, C83U, C84A, C101U, C102A
B15: ENSG00000070961:be:win_6001|3pUTR|ENSG00000070961|bound_else_gene|NA|bound_elsewhere_windowed (ssRNA)
RNA: GGGAGUUCUACAGUCCGACGAUCCAAGACAUGCUUAGUGUGUAUUUCUCUCUUUGAGACACUGUAAUUUCUACCAGAAAUUUCCAGAGCAUUAUGUAGGUAGAAAAAAAUGCAAGCAAGCUGUUAAAGAUCUUGGAUCCCAUUCAACAGAGGAUUGAGCAUCA
B16: chr3:97755980:97756081:+|3pUTR|ENSG00000080224|unk|total|mutant (ssRNA)
RNA: GGGAGUUCUACAGUCCGACGAUCUAAUUAAAAAUCUCUUUCCUACCUUCCGUAAUUUGCCGGAUGAACUGUAUGCAUUCCGACCGAAAUUGCUUUUGUUAAAUUUACAUUUAAACACAUCUUCAUUCACUCCGAGAAGCCAUACAACAGAGGAUUGAGCAUCA
B17: chr8:42175503:42175666:-|3pUTR|ENSG00000104368|msi1|FALSE|unique (ssRNA)
RNA: GGGAGUUCUACAGUCCGACGAUCAUGAAAGCAUGUCUCAAUAGUAAAAGAUAACAAGAUCUUUCAGGAAAGACGGAUUGCAUUAGAAAUAGACAGUAUAUUUAUAGUCACAAGAGCCCAGCAGGGCCUCAAAGUUGGGGCAGGCAACAGAGGAUUGAGCAUCA
B18: chr3:97755980:97756081:+|3pUTR|ENSG00000080224|unk|FALSE|unique (ssRNA)
RNA: B16 RNA with C49U, C50A, C59U, C60A, C79U, C80A, C83U, C84A, C131U, C132A
B19: chr8:42175503:42175666:-|3pUTR|ENSG00000104368|msi1|total|mutant (ssRNA)
RNA: B17 RNA with U41C, A42C, U83C, A84C, U89C, A90C, U104C, A105C
B20: chr6:145382534:145384023:-|three_prime_utr|ENSG00000112425|control|control|control (ssRNA)
RNA: GGGAGUUCUACAGUCCGACGAUCUCAACAUGAUUUAACAGAUCUAUAUGUUAAAGGAGAAAAAGAUAUGUGGAUGCUAUCAAUAGUAGCUGAAAAGCAUUUUCAGAAAUCUGUAAGUAGAGGAAAUGUAUUCAUAUGUUUCUACAACAGAGGAUUGAGCAUCA
B21: ENSG00000070961:be:win_6051|3pUTR|ENSG00000070961|bound_else_gene|NA|bound_elsewhere_windowed (ssRNA)
RNA: GGGAGUUCUACAGUCCGACGAUCCAGAAAUUUCCAGAGCAUUAUGUAGGUAGAAAAAAAUGCAAGCAAGCUGUUAAAGAUCUUGGAUCCCAUUAUAUAGUAUGUAUAGCUGAAAUCUGUAAUUCAAUCACUUUUUCUCUUUUACAACAGAGGAUUGAGCAUCA
B22: chr19:42216679:42217007:-|CDS|ENSG00000160570|control|control|control (ssRNA)
RNA: GGGAGUUCUACAGUCCGACGAUCCUUUCUGCUGGAUGAGGCUCCUGGCGCCGCCGGAGGCUUAGCCCGGGCCCGCAGCGGCCUAGAGCUCCUGCUGGAGCUGGAGCGCCGCGGGCAGUGCGACGAGAGCAACCUGCGGCUGCUCAACAGAGGAUUGAGCAUCA

These binders were tested against MSI1 full-length (mouse, UniProt Q61474 1-362) (assay: nsRBNS (natural sequence RNA bind-n-seq); RBNS binding buffer (assumed for nsRBNS): 25 mM Tris pH 7.5, 150 mM KCl, 3 mM MgCl2, 0.01% Triton X-100, 500 ug/ml BSA, 20 U/ml SUPERase-In, 4 C; UNK is unkempt and MSI1 is Musashi-1; names of the RNAs are library labels; protein concentration not given here; high values mean tight binding).
Sequence of MSI1 full-length (Q61474 whole entry): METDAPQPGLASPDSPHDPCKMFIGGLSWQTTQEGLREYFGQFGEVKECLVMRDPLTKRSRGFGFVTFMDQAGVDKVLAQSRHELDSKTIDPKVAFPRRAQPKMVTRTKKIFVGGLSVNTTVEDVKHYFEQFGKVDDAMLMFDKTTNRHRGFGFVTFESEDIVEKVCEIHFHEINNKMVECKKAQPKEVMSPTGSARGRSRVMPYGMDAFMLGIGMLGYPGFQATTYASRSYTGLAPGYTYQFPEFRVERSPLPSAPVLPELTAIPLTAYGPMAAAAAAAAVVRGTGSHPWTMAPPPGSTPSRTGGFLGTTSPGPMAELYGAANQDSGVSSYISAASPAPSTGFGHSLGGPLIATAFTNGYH
Work on B1 yielded a binding signal of 0.46 enrichment R. B2 was tested, and the binding signal was 24.8 enrichment R. Binder B3 has a binding signal of 0.319 enrichment R. Work on B4 yielded a binding signal of 4.63 enrichment R. Binder B5 has a binding signal of 0.384 enrichment R. For B6, the binding signal was 0.211 enrichment R. B7 gave a binding signal of 0.864 enrichment R. For B8, the binding signal was 1.27 enrichment R. Binder B9 has a binding signal of 0.957 enrichment R. Work on B10 yielded a binding signal of 8.1 enrichment R. B11 was tested, and the binding signal was 1.6 enrichment R. Binder B12 has a binding signal of 12.8 enrichment R. B13 showed a binding signal of 0.453 enrichment R. In the case of B14, the binding signal is reported as 47.1 enrichment R. B15 was tested, and the binding signal was 0.464 enrichment R. With B16 the binding signal was 1.21 enrichment R. In the case of B17, the binding signal is reported as 41.9 enrichment R. B18 gave a binding signal of 19.4 enrichment R. Work on B19 yielded a binding signal of 0.44 enrichment R. For B20, the binding signal was 1.04 enrichment R. B21 gave a binding signal of 37.4 enrichment R. In the case of B22, the binding signal is reported as 0.233 enrichment R.
